Several values for one entry are separate records, joined by “and”; a condition that tells them apart may be missing. Identical values can stand only once. Activity calls are given as the source filed them. Unless noted, no stated cut-off is given here; in the data, active means inhibition above about 80%; inactive means the rest.

A short description of one assay: HTB85 osteosarcoma cell growth inhibition, synergistic combos for chromothripsis tumors, BGB or cisplatin IC20 combos (AID 1671453).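 Further: cells exposed for 96 hours before readout; 0% = vehicle DMSO and 100% = high DMSO killing control.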 The note with it: HTB85 osteosarcoma cells, drug combinations, measured here: with BGB IC20, at 5 µM, stronger effect = higher value.
As to `CNNCc1ccc(C(=O)NC(C)C)cc1`, the inhibition (usually the relative decrease from the control value, in per cent) was 4.14% and -30.2%.
Still for that read-out and setting: then `O=NN(CCCl)C(=O)NC1CCCCC1`, with -2.92% and -20.1%.
Same read-out and setting: the figure for `O=NN(CCCl)C(=O)NCCCl` is 17.7%.
Still for that read-out and setting: then `O=c1c(O)c(-c2ccc(O)c(O)c2)oc2cc(O)cc(O)c12`, with -1.29%; and `Nc1nc(=S)c2[nH]cnc2[nH]1`, with 46%.
`CC(N)C12CC3CC(CC(C3)C1)C2` (stereo not given): the inhibition is -20.6%.
For `O=c1oc2c(O)c(O)cc3c(=O)oc4c(O)c(O)cc1c4c23`, the inhibition is -11.1%.

The same assay, now with this note: HTB85 osteosarcoma cells, drug combinations, measured here: with cisplatin IC20, at 0.5 µM, stronger effect = higher value.
Consider `CNNCc1ccc(C(=O)NC(C)C)cc1`, for which the inhibition was -5.46% and -13.6%.
Turning to `O=NN(CCCl)C(=O)NC1CCCCC1`, the inhibition is -13.8% and 2.41%.
For the compound `O=NN(CCCl)C(=O)NCCCl`, the inhibition is -10.4%.
The same measure, in the same setting: then `O=c1c(O)c(-c2ccc(O)c(O)c2)oc2cc(O)cc(O)c12`, with -33.8%.
Same read-out and setting: then `Nc1nc(=S)c2[nH]cnc2[nH]1`, with -7.75%; and `CC(N)C12CC3CC(CC(C3)C1)C2` (stereo not given), with -6.13%.
On the same count and under the same terms, the figure for `O=c1oc2c(O)c(O)cc3c(=O)oc4c(O)c(O)cc1c4c23` is -24.3%.

Staying with this assay, now noted: HTB85 osteosarcoma cells, drug combinations, measured here: with cisplatin IC20, at 5 µM, stronger effect = higher value.
For the compound `CNNCc1ccc(C(=O)NC(C)C)cc1`, the inhibition is -7.6% and -38.8%.
The same measure, in the same setting: then `O=NN(CCCl)C(=O)NC1CCCCC1`, with -45.5% and 7.57%; and `O=NN(CCCl)C(=O)NCCCl`, with 11.5%; and `O=c1c(O)c(-c2ccc(O)c(O)c2)oc2cc(O)cc(O)c12`, with -25%.
Still for that read-out and setting: the figure for `Nc1nc(=S)c2[nH]cnc2[nH]1` is 16.3%; for `CC(N)C12CC3CC(CC(C3)C1)C2` (stereo not given) it is -66.2%; for `O=c1oc2c(O)c(O)cc3c(=O)oc4c(O)c(O)cc1c4c23` it is -7.84%.

The same assay, now with this note: HTB85 osteosarcoma cells, drug combinations, single agent, at 5 µM, stronger effect = higher value.
On to `CNNCc1ccc(C(=O)NC(C)C)cc1`, for which the inhibition is 3.42% and -2.23%.
Still for that read-out and setting: then `O=NN(CCCl)C(=O)NC1CCCCC1`, with -16.4% and -4.13%.
Same read-out and setting: then `O=NN(CCCl)C(=O)NCCCl`, with 11%; and `O=c1c(O)c(-c2ccc(O)c(O)c2)oc2cc(O)cc(O)c12`, with -18.2%; and `Nc1nc(=S)c2[nH]cnc2[nH]1`, with 52.5%.
Still for that read-out and setting: then `CC(N)C12CC3CC(CC(C3)C1)C2` (stereo not given), with -17.9%; and `O=c1oc2c(O)c(O)cc3c(=O)oc4c(O)c(O)cc1c4c23`, with 28.9%.

The nature of another assay: CRL2098 osteosarcoma cell growth inhibition, synergistic combos for chromothripsis tumors, BGB or cisplatin IC20 combos (AID 1671454).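 Further: cells exposed for 96 h before readout; 0% = vehicle DMSO and 100% = killing by high DMSO.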 The note with it: CRL2098 osteosarcoma cells, drug combinations, at 0.5 µM, stronger effect = higher value.
With `CNNCc1ccc(C(=O)NC(C)C)cc1`, the inhibition was 3.58% (inactive) and -35.9% (inactive).
Consider `O=NN(CCCl)C(=O)NC1CCCCC1`, for which the inhibition is -30.9% (inactive) and -17.1% (inactive).
On the same count and under the same terms, then `O=NN(CCCl)C(=O)NCCCl`, with -22.8% (inactive); and `O=c1c(O)c(-c2ccc(O)c(O)c2)oc2cc(O)cc(O)c12`, with -28.1% (inactive).
The same measure, in the same setting: the figure for `Nc1nc(=S)c2[nH]cnc2[nH]1` is -31.6% (inactive); for `CC(N)C12CC3CC(CC(C3)C1)C2` (stereo not given) it is -53.4% (inactive); for `O=c1oc2c(O)c(O)cc3c(=O)oc4c(O)c(O)cc1c4c23` it is -20.7% (inactive).

Still in this assay, the particulars now being: CRL2098 osteosarcoma cells, drug combinations, measured here: combination with BGB at IC20, at 0.5 µM, stronger effect = higher value.
As for `CNNCc1ccc(C(=O)NC(C)C)cc1`, the inhibition is -18.3% and -64.1%.
With `O=NN(CCCl)C(=O)NC1CCCCC1`, the inhibition was -24.6% and 7.17%.
Still for that read-out and setting: the figure for `O=NN(CCCl)C(=O)NCCCl` is -7.62%; for `O=c1c(O)c(-c2ccc(O)c(O)c2)oc2cc(O)cc(O)c12` it is -37.5%.
`Nc1nc(=S)c2[nH]cnc2[nH]1`: the inhibition is -18.7%.
On the same count and under the same terms, then `CC(N)C12CC3CC(CC(C3)C1)C2` (stereo not given), with -8.22%; and `O=c1oc2c(O)c(O)cc3c(=O)oc4c(O)c(O)cc1c4c23`, with -5.49%.

The same assay, now with this note: CRL2098 osteosarcoma cells, drug combinations, measured here: combination with cisplatin at IC20, at 0.5 µM, stronger effect = higher value.
Take `CNNCc1ccc(C(=O)NC(C)C)cc1`: the inhibition is -1.94% and -14.9%.
Still for that read-out and setting: then `O=NN(CCCl)C(=O)NC1CCCCC1`, with -72.6% and -17.3%; and `O=NN(CCCl)C(=O)NCCCl`, with 2.1%; and `O=c1c(O)c(-c2ccc(O)c(O)c2)oc2cc(O)cc(O)c12`, with -36.5%.
On the same count and under the same terms, the figure for `Nc1nc(=S)c2[nH]cnc2[nH]1` is -26.5%; for `CC(N)C12CC3CC(CC(C3)C1)C2` (stereo not given) it is -77.6%; for `O=c1oc2c(O)c(O)cc3c(=O)oc4c(O)c(O)cc1c4c23` it is -39.6%.

A further assay is described as follows: HD-MB03 medulloblastoma cell growth inhibition, synergistic combos for chromothripsis tumors, BGB or cisplatin IC20 combos (AID 1671455; in the data active means inhibition above about 83%;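 further: 0% = vehicle DMSO and 100% = high DMSO as cytotoxic control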). The note with it: HD-MB03 medulloblastoma cells, at 0.5 µM, stronger effect = higher value.
In the case of `CNNCc1ccc(C(=O)NC(C)C)cc1`, the inhibition was 1.99% (inactive) and 3.37% (inactive).
Turning to `O=NN(CCCl)C(=O)NC1CCCCC1`, the inhibition was -11.2% (inactive) and -8.17% (inactive).
On the same count and under the same terms, the figure for `O=NN(CCCl)C(=O)NCCCl` is -9.81% (inactive); for `O=c1c(O)c(-c2ccc(O)c(O)c2)oc2cc(O)cc(O)c12` it is -8.42% (inactive); for `Nc1nc(=S)c2[nH]cnc2[nH]1` it is -3.75% (inactive).
For the compound `CC(N)C12CC3CC(CC(C3)C1)C2` (stereo not given), the inhibition was -18.7% (inactive).
Still for that read-out and setting: then `O=c1oc2c(O)c(O)cc3c(=O)oc4c(O)c(O)cc1c4c23`, with 11.2% (inactive).

Still in this assay, the particulars now being: HD-MB03 medulloblastoma cells, measured here: combo with BGB at IC20, at 0.5 µM, stronger effect = higher value.
Consider `CNNCc1ccc(C(=O)NC(C)C)cc1`, for which the inhibition is -4.48% and 4.11%.
Still for that read-out and setting: then `O=NN(CCCl)C(=O)NC1CCCCC1`, with -11.5% and -2.92%; and `O=NN(CCCl)C(=O)NCCCl`, with -13.2%; and `O=c1c(O)c(-c2ccc(O)c(O)c2)oc2cc(O)cc(O)c12`, with -5.54%.
On the same count and under the same terms, then `Nc1nc(=S)c2[nH]cnc2[nH]1`, with -3.35%.
Still for that read-out and setting: then `CC(N)C12CC3CC(CC(C3)C1)C2` (stereo not given), with -21.4%; and `O=c1oc2c(O)c(O)cc3c(=O)oc4c(O)c(O)cc1c4c23`, with -0.451%.

Staying with this assay, now noted: HD-MB03 medulloblastoma cells, measured here: combo with cisplatin at IC20, at 0.5 µM, stronger effect = higher value.
Regarding `CNNCc1ccc(C(=O)NC(C)C)cc1`, the inhibition was 6.48% and 0.786%.
Same read-out and setting: then `O=NN(CCCl)C(=O)NC1CCCCC1`, with -6.91% and -12.4%.
On the same count and under the same terms, then `O=NN(CCCl)C(=O)NCCCl`, with -3.83%; and `O=c1c(O)c(-c2ccc(O)c(O)c2)oc2cc(O)cc(O)c12`, with -14%; and `Nc1nc(=S)c2[nH]cnc2[nH]1`, with -7.29%.
Still for that read-out and setting: then `CC(N)C12CC3CC(CC(C3)C1)C2` (stereo not given), with -22.1%; and `O=c1oc2c(O)c(O)cc3c(=O)oc4c(O)c(O)cc1c4c23`, with -7.75%.

Source of the values: PubChem BioAssay.
